Results reported in PubChem BioAssay AID2241 (Broad Institute, 2010).
In all, about 21,000 compounds went through this assay and about 110 (0.52%) were called active.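 Rule for the calls: active = most replicate scores above 10, or exactly half above 10 with mean activity above 10; inconclusive = mean activity below 10 while half the replicates exceed 10; inactive = most replicate scores below 10.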 The sample as a whole holds a higher share of actives than the screen did.

Test: inducers of caspase activity in MEF A1-2A-BIM cells, primary screen, A1 inhibitor project, cell-based, CaspaseGlo luminescence (AID 2241);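 note: effector caspase 3 and 7 activity cleaving a DEVD luciferin substrate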
Conditions: caspase-Glo luminescence, 3 h, stronger effect = higher value, percent of clofoctol signal, DMSO as zero, concentration not given here

SMILES | caspase activation
C[C@H](CO)N1C[C@H](C)[C@H](CN(C)Cc2ccc(-c3ccccc3)cc2)Oc2ccc(NS(=O)(=O)c3ccccc3)cc2C1=O | 0.241% (inactive)
O=C(/C=C/c1ccccc1)NCCCCNCCCNC(=O)/C=C/c1ccccc1 | -0.0105% (inactive)
Cc1cccc(NC(=O)c2ccc(C)c(S(=O)(=O)N3CCCC3)c2)c1 | -5.91% (inactive)
Oc1c(Cl)cc(Cl)cc1C1Nc2cc(C(F)(F)F)ccc2-n2cccc21 (centres undefined) | -0.566% (inactive)
C[C@H](CO)N1C[C@H](C)[C@@H](CN(C)Cc2ccccc2)Oc2ccc(NC(=O)Nc3ccc4c(c3)OCO4)cc2C1=O | 0.17% (inactive)
Cc1ccc(-n2c(C)nc3sc4c(c3c2=O)CCC4)cc1 | 0.54% (inactive)
COc1ccc(CCn2c(C)nc(=O)c(-c3ccccc3)c2C)cc1OC | 0.553% (inactive)
O=C(COC(=O)c1cc2ccccc2oc1=O)c1ccccc1 | -0.224% (inactive)
Cc1nc2ccccn2c1-c1ccnc(SCC(=O)c2ccc(Cl)cc2)n1 | 2.75% (inactive)
C[C@@H]1CN([C@H](C)CO)C(=O)c2cc(NC(=O)C3CCCCC3)ccc2O[C@@H]1CN(C)CC1CCCCC1 | 0.287% (inactive)
O=C(COc1cccc(NC(=O)c2ccccc2)c1)NCCOc1ccccc1 | -0.0599% (inactive)
COc1nnc(-c2ccc(C)c(S(=O)(=O)N(C)C)c2)c2ccccc12 | 0.109% (inactive)
Cc1ccc(SCC(=O)Nc2nncs2)cc1 | -1.27% (inactive)
CC1CCC(NC(=O)Cn2ncn3c(cc4sccc43)c2=O)CC1 (centres undefined) | -0.216% (inactive)
N#CCNC(=O)CN1C(=O)c2ccccc2C1=O | 0.74% (inactive)
C[C@H]1CN([C@@H](C)CO)C(=O)c2cc(NC(=O)CCC(F)(F)F)ccc2O[C@H]1CN(C)Cc1ccc(C(=O)O)cc1 | 0.236% (inactive)
Cc1ccc(S(=O)(=O)Nc2ccc3oc(C)c(C(=O)NN)c3c2)cc1 | 0.426% (inactive)
COc1ccc(NC(=O)Nc2ccc3c(c2)C(=O)N([C@@H](C)CO)C[C@H](C)[C@@H](CN(C)Cc2ccc4c(c2)OCO4)O3)cc1 | 0.747% (inactive)
CC[C@H]1CN2CCc3cc(OC)c(OC)cc3[C@@H]2C[C@@H]1C[C@H]1NCCc2cc(OC)c(OC)cc21 | 18.2% (active)
OCCN1N=C2c3ccccc3CCC2C1c1ccccc1Cl (centres undefined) | 0.231% (inactive)
CC(C)(C)c1ccc(Cn2c(=N)n(CC(=O)O)c3ccccc32)cc1 | -0.508% (inactive)
COc1ccc(S(=O)(=O)Nc2ccc3c(c2)C(=O)N([C@H](C)CO)C[C@H](C)[C@H](CN(C)S(=O)(=O)c2ccc(Cl)cc2)O3)cc1 | 0.103% (inactive)
COc1ccccc1C(=O)N/C(=C\c1ccccc1)C(=O)N1CCOCC1 | -0.546% (inactive)
Cc1sc2nc3n(c(=O)c2c1C)N=C(c1ccc(F)cc1)CS3 | -1.09% (inactive)
O=C(CSc1nc2ccccc2o1)Nc1ccccn1 | -3.01% (inactive)
CCOC(=O)C1CCC(CN(Cc2ccccc2)S(=O)(=O)c2ccc(F)c(C)c2)CC1 (centres undefined) | 0.544% (inactive)
O=C1CCCCC1C(=O)c1ccccc1 (centres undefined) | -0.0515% (inactive)

SMILES | caspase activation
Cc1ccc(C23CC4CC(CC(CN)(C4)C2)C3)cc1C | 4.34% (inactive)
CC(C(=O)NC1CCCC1)n1c2ccccc2c2cnn(C)c(=O)c21 (centres undefined) | -0.382% (inactive)
O=C1c2ccccc2C(=O)C1c1cc(=O)[nH]c2c1ccc1ccccc12 | -0.299% (inactive)
COc1ccc(S(=O)(=O)Nc2ccc3c(c2)C(=O)N([C@H](C)CO)C[C@@H](C)[C@H](CN(C)C(=O)Nc2ccc4c(c2)OCO4)O3)cc1 | 0.103% (inactive)
C[C@@H]1CN([C@@H](C)CO)C(=O)c2cc(NC(=O)Nc3ccc(F)cc3)ccc2O[C@H]1CN(C)CC1CCCCC1 | 0.271% (inactive)
C[C@H](CO)N1C[C@H](C)[C@H](CN(C)S(=O)(=O)c2cccs2)Oc2ccc(NS(=O)(=O)c3ccccc3)cc2C1=O | -0.0772% (inactive)
CCC(CC)NC(=O)C1c2ccccc2Oc2ccccc21 | 0.418% (inactive)
Cc1ccc(-c2nn(C(C)(C)C)c3ncnc(N)c23)cc1 | 11.3% (active)
COc1cc(C2OC(c3ccc(O)c(OC)c3)C(C)(O)C2C)ccc1O (centres undefined) | 0.0643% (inactive)
CC1=CCC(C(=O)O)(C(=O)NCc2ccccc2)C(c2ccc(Br)cc2)C1 (centres undefined) | 0.252% (inactive)
O=C(O)CCCC=C(c1ccccc1)c1ccccc1 | -0.527% (inactive)
CN(CCOC(=O)C1c2ccccc2Oc2ccccc21)Cc1ccccc1 | 1.21% (inactive)
C[C@@H]1CN([C@@H](C)CO)C(=O)c2cc(NS(=O)(=O)c3ccccc3)ccc2O[C@H]1CN(C)CC1CC1 | -0.166% (inactive)
CCOC(=O)c1cc(-c2ccccc2)n(-c2ccccc2C)n1 | -0.391% (inactive)
C=C1C(=O)O[C@@H]2[C@H]3C(CO)=CC(=O)C3=C(C)C[C@H](OC(=O)Cc3ccc(O)cc3)[C@@H]12 | -0.373% (inactive)
COC(=O)C1=C(C)Nc2c(c(=O)n(C)c(=O)n2C)C1c1cccc(OCc2ccccc2)c1 (centres undefined) | 0.0517% (inactive)
COc1cc2c(cc1OC)C1CN3CCc4cc(OC)c(OC)cc4C3CN1CC2 (centres undefined) | -0.199% (inactive)
O=C(COc1ccccc1)NCCc1nc2ccccc2n1Cc1ccccc1 | 0.301% (inactive)
CCOC(=O)N1CCC(NC(=O)NCc2noc3ccccc23)CC1 | 0.501% (inactive)
Cc1nn(C(C)C(=O)NC2CCCCCC2)c(=O)c2cc3occc3n12 (centres undefined) | 0.379% (inactive)
CC1=C(Cc2ccc(OC(=O)c3ccccc3)cc2)C(=O)C(C(C)C)CC1 (centres undefined) | 0.579% (inactive)
CCc1ccccc1NC(=O)c1ccc2snnc2c1 | 0.441% (inactive)
NC(=S)c1nc(-c2ccccc2)oc1N | -1.84% (inactive)
CCSc1ccc2nnc(CCNC(=O)c3ccccc3)n2n1 | 0.0984% (inactive)
Cc1ccc(S(=O)(=O)c2no[n+]([O-])c2S(=O)(=O)c2ccc(C)cc2)cc1 | -3.56% (inactive)
CC(C)[C@H](CO)Nc1nc(Nc2cc(N)cc(Cl)c2)c2ncn(C(C)C)c2n1 | 13.9% (active)
CCOC(=O)c1cc(-c2ccnn2S(=O)(=O)c2ccc(C)cc2)on1 | -0.165% (inactive)
